Results filed as inconclusive are left out. Values without a mark were called inactive. The source made the active and inactive calls. The call rests on the fitted dose curve; in most records, active means well fitted cell-killing curve with a large enough effect; inconclusive means small, poorly fitted or top-dose-only effect; inactive means flat fitted curve, though single readings scatter.
Assay: Cell Viability - N2a (AID 540);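 further: cells exposed to compound for 40 h at 37 °C; plate controls were DMSO alone for no effect and tamoxifen control for full effect; nearly all actives have a fitted effect of over 45% in size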
Conditions: N2a mouse neuroblastoma cell viability; activity change, negative = cytotoxicity: at 92.2 µM (top of the series)
Excerpt: NIH Chemical Genomics Center [NCGC]
NIH Molecular Libraries Screening Centers Network [MLSCN]
National Institutes of Environmental Health Sciences [NIEHS]
National Toxicology Program [NTP]
We have developed a 1536-well cell-based assay for quantitative high throughput screening (qHTS) against a number of cell lines to determine in vitro cytotoxicity of small molecules. This particular assay uses the N2a cell line which is derived from mouse neuroblastoma.
NCGC Assay Protocol Summary:
The CellTiter-Glo luminescent cell viability assay (Promega) is a homogeneous method to measure the number of viable cells in culture. The end point readout of this assay is based on quantitation of intracellular ATP, an indicator of metabolic activity, using the luciferase reaction. Luciferase catalyzes the oxidation of beetle Luciferin to oxyluciferin and light in the presence of ATP. The luminescent signal is proportional to amount of ATP present.
Using the CellTiter-Glo luminescent cell viability assay, the amount of cellular ATP was measured in the N2a cell line with complete culture medium following compound treatment for 40 hours. The assay was performed in opaque white Kalypsys 1536-well plates. In the screen, tamoxifen and doxorubicin were used as positive controls. Library compounds were measured for their ability to cause acute toxicity in the cell line, as reflected by a decrease in intracellular ATP levels, in a concentration-dependent manner. […] AC50 values were determined from concentration-response data modeled with the standard Hill equation.
qHTS protocol for CellTiter Glo N2a cellular assay
[Step] [Parameter] [Value] [Description]
1. Reagent; 5 uL; 1500 N2a cells/well
2. Time; 5 hr; 37 °C incubation
4. Controls; 23 nL; Tamoxifen 0.34 uM to 100 uM & Doxorubicin 0.02 nM to 100 uM
5. Time; 40 hr; 37 °C incubation
6. Reagent; 5 uL; CellTiter Glo reagent
7. Time; 20 min; Room Temperature
8. Detection; Luminescence; Viewlux plate reader
Keywords: cell viability, cytotoxicity, N2a cell line, luminescence, NTPHTS, NTPHTS_NCGC, NIEHS, EPA, DSSTox, MLSMR, MLSCN, NIH Roadmap, qHTS, NCGC

SMILES	activity change, negative = cytotoxicity
C=C(Cl)CCl	4.67%
Cc1cnc[nH]1	-12.2%
Nc1ccc(Oc2ccc(N)cc2)cc1	-20.2%
Cc1cc(C)cc(OP(=O)(Oc2cc(C)cc(C)c2)Oc2cc(C)cc(C)c2)c1	-83.5% (active)
O=C(O)CCl	-4.26%
C=C(C)CCl	-4.25%
CCC(Cl)[N+](=O)[O-] (stereo not given)	8.51%
[O-][Cl+2]([O-])O	4.3%
Clc1cccc(Cl)c1	-12.6%
CC(Cl)(Cl)Cl	-5.77%
CCCCC(CC)COC(=O)c1ccc(C(=O)OCC(CC)CCCC)c(C(=O)OCC(CC)CCCC)c1 (stereo not given)	9.45%
CC(C)Br	-11.6%
O=[N+]([O-])c1cc(Cl)c(Cl)c(Cl)c1	-9.76%
N#CC(O)c1ccccc1 (stereo not given)	4.62%
ClC=CCl	-12%
CCNCC	-0.441%
CCCCCC[N+](=O)[O-]	-2.64%
N#CCCC#N	2.86%
O=c1ccc(=O)[nH][nH]1	2.84%
C=CC(=O)OCC(CC)CCCC (stereo not given)	9.43%

SMILES	activity change, negative = cytotoxicity
C=COC(C)=O	6.25%
CC(C)(C)C(O)(CCc1ccc(Cl)cc1)Cn1cncn1 (stereo not given)	-15%
N#CCBr	-14.2%
Cc1coc2c1CCC(C)C2 (stereo not given)	7.56%
COc1ccc(C=O)cc1	6.37%
CCOC(=O)CBr	-2.92%
OC[P+](CO)(CO)CO	-11.7%
Nc1ccc(-c2ccc(N)c(Cl)c2)cc1Cl	-47.4%
BrC(Br)Br	-17.1%
Nc1ccc(-c2ccccc2)cc1	8.44%
CCCCCCCCCCCCCl	8.52%
CC(C)(C)OOC(=O)c1ccccc1	-15.5%
O=[N+]([O-])c1ccccc1O	-3.28%
CCCBr	4.63%
O=[N+]([O-])c1ccc(Cl)c(Cl)c1Cl	-20.1%
CC(=O)CCC(C)=O	9.61%
C(CCOCC1CO1)COCC1CO1 (stereo not given)	12.9%
O=Cc1ccc(Cl)cc1Cl	9.23%
CCOP(=S)(OCC)Oc1nc(Cl)c(Cl)cc1Cl	-4.33%
Clc1cccc2ccccc12	-1.15%

— PubChem BioAssay (NCATS)
